# Experimental data reported in the supplement of paper PMC10646978.
# ± gives the standard deviation.
# Assays:
# Details in all cases: modulator concentration 10 µM
# [1] = system: RAW-Dual (murine macrophage reporter line); test: NF-kB reporter (SEAP) activity fold change vs agonist alone; higher = enhanced NF-kB activity
# How it was run: (§1)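 Compound reached 10 μM final in each well by pin transfer, onto RAW-Dual murine macrophage reporter cells seeded at 50 000 per well in 384-well plates. After 1 hour at 37 °C, the cells were stimulated overnight with a PRR agonist. SEAP in the supernatant was read with QUANTI-Blue at 620 nm absorbance for NF-κB, and Lucia luciferase was read with QUANTI-Luc luminescence for IRF. Each signal was turned into fold change against the mean agonist-only control on the same plate, and two replicate plates were averaged with propagated errors.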
# [2] = system: RAW-Dual (murine macrophage reporter line); test: IRF reporter (Lucia luciferase) activity fold change vs agonist alone; higher = enhanced IRF activity
# How it was run: as §1
# [3] = system: RAW-Dual (murine macrophage reporter line); test: viability score (confluency relative to resting cells, overnight) (fraction); higher = more viable, active = viable (0.7 or more)
# How it was run: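 Confluency was the readout: RAW-Dual macrophages were imaged with IncuCyte after an overnight exposure to compound at 10 μM final. IncuCyte software produced two masks over all imaged wells. The viability score expresses confluency against resting cells, and both masks had to exceed 70% of resting cells for a compound to meet the cutoff.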
# [4] = agonist: CpG ODN 1826 0.5 ug/mL
Structure (SMILES),"NF-kB reporter [1, 4]",NF-kB reporter ([1]; agonist: LPS 0.1 ug/mL),NF-kB reporter ([1]; agonist: MPLA […]),IRF reporter ([2]; agonist: 3'3'-cGAMP 10 ug/mL),IRF reporter ([2]; agonist: LPS 0.1 ug/mL),IRF reporter ([2]; agonist: MPLA […]),viability score [3]
Cc1cccc(C)c1OCC(C)N.Cl (stereo not drawn),1.17 ± 0.25,1.25 ± 0.23,0.953 ± 0.058,0.89 ± 0.061,1.33 ± 0.29,1.04 ± 0.13,0.968 (active)
CC(C)c1cc(C(=O)N2Cc3ccc(CN4CCN(C)CC4)cc3C2)c(O)cc1O,0.0684 ± 0.0053,0.106 ± 0.0088,0.311 ± 0.052,0.509 ± 0.3,0.971 ± 0.37,0.991 ± 0.44,0.762 (active)
COc1cc(C=Cc2nc3ccccc3nc2O)cc(OC)c1,1.06 ± 0.054,1.06 ± 0.099,1.09 ± 0.074,0.565 ± 0.029,0.834 ± 0.087,1.08 ± 0.29,0.872 (active)
CNc1ccc([N+](=O)[O-])cc1-n1cnc(-c2ccc([N+](=O)[O-])cc2)c1,0.853 ± 0.068,0.807 ± 0.038,1.37 ± 0.12,1.02 ± 0.046,1.41 ± 0.082,1.58 ± 0.15,1.02 (active)
COc1cc(O)c2c(=O)cc(-c3ccc(O)cc3)oc2c1,1.15 ± 0.098,1.04 ± 0.076,1.01 ± 0.024,0.795 ± 0.11,0.959 ± 0.049,0.798 ± 0.099,0.997 (active)
O=C(CCCN1CCC(O)(c2ccc(Cl)cc2)CC1)c1ccc(F)cc1,0.827 ± 0.13,0.893 ± 0.074,1.12 ± 0.098,1.05 ± 0.071,1.36 ± 0.092,1.38 ± 0.13,1.01 (active)
CN(C)CCC=C1c2ccccc2Sc2ccc(Cl)cc21.Cl,0.333 ± 0.095,0.862 ± 0.052,1.12 ± 0.13,0.412 ± 0.046,1.39 ± 0.18,1.69 ± 0.16,0.547 (inactive)
Cc1ccn2c(-c3csc(NCc4ccccc4)n3)c(C)nc2c1,0.787 ± 0.061,1.03 ± 0.048,1.19 ± 0.15,0.442 ± 0.05,1.38 ± 0.082,1.46 ± 0.12,1.01 (active)
O=C(c1cc2ccccc2o1)N1CC(N2C(=O)CNC2=O)C1,1.17 ± 0.28,1.04 ± 0.081,1.06 ± 0.077,0.933 ± 0.038,1.12 ± 0.15,1.33 ± 0.13,0.989 (active)
CC(C)Cc1ccc(C(C)C(=O)O)cc1.NCCCC[C@H](N)C(=O)O (stereo not drawn),1.11 ± 0.26,0.97 ± 0.05,0.963 ± 0.064,0.903 ± 0.032,1.47 ± 0.16,1.41 ± 0.18,0.536 (inactive)
O=[N+]([O-])c1ccc2nc(S)sc2c1,0.847 ± 0.068,1.11 ± 0.15,1.11 ± 0.027,0.82 ± 0.082,0.986 ± 0.12,1.03 ± 0.15,0.992 (active)
Cn1nc(CNC(=O)c2cccc3ccccc23)cc1C1CC1,1.18 ± 0.067,0.852 ± 0.065,0.963 ± 0.025,0.833 ± 0.031,1.06 ± 0.059,0.962 ± 0.15,0.817 (active)
COc1ccc(C2SCc3cc(C)c(C)cc3CS2)cc1OC,0.831 ± 0.11,0.826 ± 0.069,1.1 ± 0.1,0.965 ± 0.045,1.4 ± 0.087,1.64 ± 0.14,1.01 (active)
CCOc1nc2cccc(C(=O)O)c2n1Cc1ccc(-c2ccccc2-c2nc(=O)o[nH]2)cc1,1.29 ± 0.17,1.14 ± 0.32,1.12 ± 0.073,0.886 ± 0.042,1.41 ± 0.38,1.31 ± 0.12,1 (active)
CCOC(=O)C1=C[C@]2(CC)CCCN3CCc4c(n1c1ccccc41)[C@@H]32,0.825 ± 0.057,0.946 ± 0.077,0.994 ± 0.07,0.998 ± 0.045,1.21 ± 0.15,1.4 ± 0.46,0.949 (active)
CCCOc1ccc(CCC(=O)O)cc1,1.38 ± 0.33,1.08 ± 0.075,0.985 ± 0.035,1.07 ± 0.23,1.11 ± 0.05,1.05 ± 0.1,1 (active)
COCCOC(=O)C1=C(C)NC(=S)NC1c1ccccc1OC (stereo not drawn),1.03 ± 0.098,0.995 ± 0.056,0.956 ± 0.11,0.964 ± 0.039,1.38 ± 0.095,1.19 ± 0.22,1.01 (active)
COc1nn(C)cc1C(=O)Nc1ccc(C(=O)NCCN2CCOCC2)cc1,1.02 ± 0.052,1.03 ± 0.083,0.893 ± 0.042,0.979 ± 0.049,1.28 ± 0.096,1.13 ± 0.23,0.994 (active)
COc1ccccc1C(=O)Nc1cnc(N2CCN(c3ccccn3)CC2)nc1,0.887 ± 0.038,1.02 ± 0.12,1.2 ± 0.066,0.913 ± 0.086,0.991 ± 0.21,1.12 ± 0.43,0.877 (active)
COc1ccc(Br)cc1S(=O)(=O)NCc1ccccc1,1.23 ± 0.3,0.932 ± 0.054,1.06 ± 0.11,1.18 ± 0.046,1.19 ± 0.13,1.21 ± 0.16,0.928 (active)
COc1ccc(-n2c(=O)c3c4c(sc3n3c(SC)nnc23)CCCC4)cc1,1.16 ± 0.13,1.06 ± 0.074,1.14 ± 0.044,0.971 ± 0.18,0.96 ± 0.04,0.921 ± 0.064,1 (active)
c1cnn(-c2ccc(N=Nc3ccc(-n4cccn4)cc3)cc2)c1,0.939 ± 0.087,1.05 ± 0.083,0.966 ± 0.082,0.814 ± 0.037,1.09 ± 0.1,1.02 ± 0.12,0.996 (active)
N=C1NC(=O)C(=Cc2ccc(-c3cccc(Cl)c3)o2)S1,0.688 ± 0.091,0.695 ± 0.048,1.77 ± 0.11,1.39 ± 0.11,1.17 ± 0.14,2.82 ± 0.65,0.932 (active)
CS(=O)(=O)O.Cc1c(O)cccc1C(=O)N[C@@H](CSc1ccccc1)[C@H](O)CN1C[C@H]2CCCC[C@H]2C[C@H]1C(=O)NC(C)(C)C,0.399 ± 0.017,0.968 ± 0.08,1.29 ± 0.07,1.09 ± 0.056,1.26 ± 0.29,1.32 ± 0.46,0.987 (active)
